How the values were obtained:
Assay in all cases: PBM binding z-score (relative to random genomic background probes); higher = stronger binding; sequences stand for … in GC…GCGATTGACAGCGTAGAATGAAGG
[1] = tested on: FXR:RXRa (NR concentration 270 nM, RXRa partner concentration 90 nM)
Procedure, shortened: (§1)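 Ligand-free nuclear receptor dimers were applied to custom Agilent 4×180K protein-binding microarrays whose double-stranded probes carried direct-repeat seeds, single-nucleotide variants, half-site ablations and random human genomic background sequences in 34-nt variable regions. Incubation lasted 1 h. Binding z-scores were computed against the random background probes from regression-normalized fluorescence.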

[2] = tested on: LXRa:RXRa (NR concentration 270 nM, RXRa partner concentration 90 nM)
Procedure, shortened: as §1

[3] = tested on: LXRa homodimer (NR concentration 270 nM)
Procedure, shortened: as §1

[4] = tested on: LXRb:RXRa (NR concentration 270 nM, RXRa partner concentration 90 nM)
Procedure, shortened: as §1

[5] = tested on: LXRb homodimer (NR concentration 270 nM)
Procedure, shortened: as §1

[6] = tested on: PPARa:RXRa (NR concentration 270 nM, RXRa partner concentration 90 nM)
Procedure, shortened: as §1

[7] = tested on: PPARg:RXRa (NR concentration 180 nM, RXRa partner concentration 90 nM)
Procedure, shortened: as §1

[8] = tested on: PPARg:RXRa 270nM:90nM, anti-RXR (NR concentration 270 nM, RXRa partner concentration 90 nM)
Procedure, shortened: as §1

[9] = tested on: PPARg:RXRa 30nM:10nM, anti-RXR (NR concentration 30 nM, RXRa partner concentration 10 nM)
Procedure, shortened: as §1

[10] = tested on: PPARg:RXRa 90nM:30nM, anti-RXR (NR concentration 90 nM, RXRa partner concentration 30 nM)
Procedure, shortened: as §1

[11] = tested on: PPARg:RXRa DBDmut IVT, anti-RXR (DBD mutation: RXRa K156A/R161A, NR concentration 270 nM, RXRa partner concentration 90 nM)
Procedure, shortened: as §1

[12] = tested on: PPARg:RXRa IVT, anti-PPARg (NR concentration 270 nM, RXRa partner concentration 90 nM)
Procedure, shortened: as §1

[13] = tested on: PPARg DBDmut:RXRa IVT, anti-PPARg (DBD mutation: PPARg1 K132A/R137A, NR concentration 270 nM, RXRa partner concentration 90 nM)
Procedure, shortened: as §1

[14] = tested on: PPARg DBDmut IVT, anti-PPARg (DBD mutation: PPARg1 K132A/R137A, NR concentration 270 nM)
Procedure, shortened: as §1

[15] = tested on: PPARg homodimer (NR concentration 180 nM)
Procedure, shortened: as §1

[16] = tested on: PXR:RXRa (NR concentration 270 nM, RXRa partner concentration 90 nM)
Procedure, shortened: as §1

[17] = tested on: PXR homodimer (NR concentration 270 nM)
Procedure, shortened: as §1

[18] = tested on: RARa:RXR (NR concentration 270 nM, RXRa partner concentration 90 nM)
Procedure, shortened: as §1

[19] = tested on: RARa homodimer (NR concentration 270 nM)
Procedure, shortened: as §1

[20] = tested on: RARb:RXRa (NR concentration 270 nM, RXRa partner concentration 90 nM)
Procedure, shortened: as §1

Row | Sequence | PBM binding z-score [1] | PBM binding z-score [2] | PBM binding z-score [3] | PBM binding z-score [4] | PBM binding z-score [5] | PBM binding z-score [6] | PBM binding z-score [7] | PBM binding z-score [8] | PBM binding z-score [9] | PBM binding z-score [10] | PBM binding z-score [11] | PBM binding z-score [12] | PBM binding z-score [13] | PBM binding z-score [14] | PBM binding z-score [15] | PBM binding z-score [16] | PBM binding z-score [17] | PBM binding z-score [18] | PBM binding z-score [19] | PBM binding z-score [20]
1 | ACTTACGGGTCAACGAGGTTCTAGCACGCGTATA | 6.65 | 4.04 | 0.325 | 3.66 | 0.336 | 5.59 | 5.12 | 4.83 | 1.82 | 3.67 | 3.33 | 3.8 | 1.11 | 0.889 | 2.64 | 4.32 | 0.435 | 4.17 | 0.866 | 4.12
2 | GCAGAAAGGTGAAACGCAGGTAACTCAGGGTGGC | 1.58 | 1.62 | -0.633 | 0.912 | -1.18 | 3.5 | 1.57 | 2.32 | -0.0918 | 1.39 | 3.02 | 2.42 | -0.00989 | -0.405 | 0.213 | 0.633 | -0.804 | 1.9 | -0.501 | 2.88
3 | CCGGCTGGGGCAAGGTTACCATAACGCACAGCCA | 0.218 | 0.386 | -0.338 | 0.353 | -1.36 | 1.09 | 1.04 | 0.822 | -0.299 | 0.627 | -0.429 | 0.466 | -1 | -1.85 | 0.0716 | 0.337 | -0.654 | 0.922 | -0.728 | 1.64
4 | CCTACCGGGCCAAAAAGGTCATTGATGCCGATAA | 3.51 | 4.28 | 3.75 | 4.21 | 0.286 | 4.55 | 1.69 | 3 | 0.292 | 1.97 | -0.0213 | 1.89 | -0.195 | -1.09 | 3.48 | 5 | 5.72 | 5.47 | 1.6 | 3.96
5 | CGAACGAGGGCATGAGTTGCTAGCAAATGCCGAT | 0.106 | 0.132 | -0.624 | 0.0886 | -1.12 | 1.35 | 1.1 | 1.52 | 0.000453 | 0.931 | 3.04 | 1.87 | -0.188 | -0.705 | -0.0181 | 0.336 | -0.327 | 0.293 | -0.816 | 1.82
6 | GCTCGGAGGACAAGGTCAGCGCTTTGTCCGTAGA | 2.42 | 2.15 | -0.539 | 1.88 | -0.677 | 2.94 | 0.785 | 2.1 | -0.477 | 0.958 | 0.29 | 1.07 | -1.37 | -1.53 | 1.12 | 2.18 | -0.34 | 2.68 | -0.859 | 3.88
7 | GATACAGGGTCAGCTAGAGACCAGAGTATGGAAA | 4.21 | 2.28 | -0.37 | 2.36 | -0.416 | 4.54 | 3.4 | 3.33 | 0.781 | 2.29 | 1.1 | 2.34 | 0.401 | -0.539 | 1.14 | 1.89 | 0.00163 | 2.98 | 0.39 | 3.53
8 | CGTCCAGGGTCAAGGTCAGTGAAAGAGACTCGAA | 7.27 | 4.72 | 0.165 | 4.58 | -0.131 | 6.04 | 6.91 | 6.41 | 3.27 | 5.71 | 1.82 | 4.14 | 0.455 | 0.241 | 3.01 | 4.77 | 0.845 | 5.13 | 1.53 | 5.23
9 | TCTGCTAGGTCAACGATGGTGAGCTAATCTGCTA | 2.96 | 1.8 | -0.337 | 1.15 | -0.262 | 2.95 | 2.17 | 3.07 | 1.74 | 2.39 | 4.06 | 4.11 | 0.101 | -0.356 | 0.2 | 0.739 | -1.18 | 1.68 | -1.07 | 3.98
10 | CCTATTAGTTGACCATAAGGCCAACCGAAGCTCG | 0.949 | 0.37 | 0.825 | 0.782 | 0.89 | 0.392 | 0.405 | 0.45 | 0.0484 | 0.551 | 0.55 | 0.487 | 0.478 | 0.312 | 1.95 | 0.947 | 1.1 | 0.845 | 1.87 | 1.34
11 | AATACAGGGTCACTAGGCAAGAGTAGGTACGAAT | 6.39 | 4.96 | 0.866 | 3.82 | 1.1 | 5.59 | 7.09 | 5.74 | 3.03 | 4.6 | 3.19 | 4.81 | 1.06 | 0.858 | 2.63 | 3.06 | 0.322 | 4.1 | 1.16 | 4.13
12 | CCTACTCGGCCATCAGGTCATTGATATCAACGTT | 2.3 | 1.76 | 2.13 | 2.26 | 1.01 | 2.16 | 1.06 | 1.62 | 0.262 | 1.02 | 2.58 | 2.67 | 0.141 | -0.00439 | 2.27 | 2.02 | 1.21 | 2.36 | 1.12 | 2.29
13 | CCTACTGGGCCACGAAAGTTCATTGATTCAGTGA | 0.912 | 3.67 | 4.62 | 1.82 | -0.000733 | 2.69 | 2.47 | 2.77 | 0.297 | 1.86 | 6.16 | 5.56 | 0.407 | 0.518 | 1.35 | 4.97 | 6.21 | 2.03 | -0.507 | 2.72
14 | TCATATAGGTAAAAGGTGAAAGACGGTGTGGTAA | 2.04 | 2.03 | 0.309 | 2.05 | 0.213 | 5.1 | 9.86 | 8.73 | 9.9 | 10.6 | 5.58 | 5.42 | 1.69 | 1.75 | 3.5 | 1.66 | 0.734 | 3.13 | 1.65 | 1.91

From the supplement of paper PMC6555819
